Results: PubChem BioAssay (EPA / NIEHS)
Results filed as inconclusive are left out. A structure can be active in one record and inactive in another. Calls of active or inactive are those of the source. The calls were made as follows, unless noted: active = hit-call score of the fitted dose curve at least 0.9, where 1 is the maximum; inconclusive = response in the unintended direction; inactive = score below 0.9.

Columns and labels:
[1] = target: Estrogen receptor (Homo sapiens) (UniProt P03372); assay: CCTE_Deisenroth_AIME_384WELL_LUC_Active: CCTE's 384-well Estrogen Receptor Transactivation Assay with AIME metabolic competence (ERTA luciferase; metabolism positive), Deisenroth Lab (AID 2284030)
Sequence of Estrogen receptor (Homo sapiens) (P03372 whole entry, looked up): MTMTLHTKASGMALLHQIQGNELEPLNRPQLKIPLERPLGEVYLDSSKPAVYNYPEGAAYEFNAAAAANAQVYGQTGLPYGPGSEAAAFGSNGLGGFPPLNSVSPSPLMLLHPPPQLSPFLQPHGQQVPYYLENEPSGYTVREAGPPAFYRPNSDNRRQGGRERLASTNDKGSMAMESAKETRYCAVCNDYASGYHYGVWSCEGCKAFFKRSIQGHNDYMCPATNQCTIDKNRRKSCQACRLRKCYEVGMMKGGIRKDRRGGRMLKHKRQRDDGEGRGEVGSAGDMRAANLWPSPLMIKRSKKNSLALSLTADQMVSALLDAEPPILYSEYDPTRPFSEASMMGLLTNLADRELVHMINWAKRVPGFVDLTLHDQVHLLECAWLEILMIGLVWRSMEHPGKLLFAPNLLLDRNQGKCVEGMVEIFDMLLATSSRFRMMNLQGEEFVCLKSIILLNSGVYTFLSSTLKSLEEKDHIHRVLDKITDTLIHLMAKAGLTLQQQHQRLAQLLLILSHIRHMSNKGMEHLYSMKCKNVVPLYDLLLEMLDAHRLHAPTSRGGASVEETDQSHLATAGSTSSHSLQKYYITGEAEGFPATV
How it was run: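 In this metabolism-positive format, a 2-hour exposure to alginate-immobilized rat S9 precedes a 24 hour luciferase transactivation readout in VM7Luc4E2 cells. Dosing spans 10 concentrations from 0.002 to 200 uM.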

[2] = target: Estrogen receptor (Homo sapiens) (UniProt P03372); assay: CCTE_Deisenroth_AIME_384WELL_LUC_Inactive: CCTE's 384-well Estrogen Receptor Transactivation Assay without AIME metabolic competence (ERTA luciferase; metabolism negative), Deisenroth Lab (AID 2284038);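 also: VM7Luc4E2 breast cells given medium preincubated 2 h with S9-free microspheres; hits raise estrogen receptor luciferase signal so potencies reflect agonists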
How it was run: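 Metabolism-negative mode: AIME lids stamped in alginate-water, no hepatic S9. 2 h chemical incubation → medium onto VM7Luc4E2 ERTA, 24 h. Readout luciferase luminescence; gain-of-signal fit vs 17beta-estradiol. Conc. 0.002 - 200 uM.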

[3] = CCTE_Deisenroth_AIME_384WELL_CTox_Active: Cytotoxicity Assessment (CTOX) in CCTE's 384-well Estrogen Receptor Transactivation Assay with AIME metabolic competence (metabolism positive), Deisenroth Lab (AID 2284037);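 also: chemicals first conditioned 2 h by alginate-bound induced rat liver S9 before cells; activity means signal loss indicating cell death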
How it was run: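 Cytotoxicity in VM7Luc4E2 breast cells, 24 hour, measured as protease-substrate fluorescence loss, after 2-hour metabolic conditioning with induced rat hepatic S9 in alginate microspheres. Concentrations 0.002 - 200 uM, 10 points, bidirectional fitting.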

[4] = CCTE_Deisenroth_AIME_384WELL_CTox_Inactive: Cytotoxicity Assessment (CTOX) in CCTE's 384-well Estrogen Receptor Transactivation Assay without AIME metabolic competence (metabolism negative), Deisenroth Lab (AID 2284039);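 also: cell viability via live-cell protease substrate cleaved to fluorescent probe; cells exposed 24 h to medium preincubated 2 h with alginate-water beads without S9; loss of fluorescence signal means loss of viability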
How it was run: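 Fluorescent protease-substrate viability readout after 24 h exposure of VM7Luc4E2 cells to conditioned medium. Chemicals (0.002–200 uM) first sat 2 h over alginate-water beads, no S9. Data fitted bidirectionally, loss of signal meaning viability loss.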

[5] = CCTE_Shafer_MEA_dev_firing_rate_mean: CCTE's Neural Network Formation Assay for Mean Firing Rate, Shafer Lab (AID 2284031; active = hit-call score of the fitted dose curve at least 0.9, where 1 is the maximum; inactive = score below 0.9)
Description: CCTE_Shafer_MEA_dev assay is conducted using Axion Biosystems 48 well microelectrode array (MEA) plates and Maestro recording system. Each well of the MEA plate contains a grid of 16 microelectrodes embedded in the culture surface. Electrically active cells, such as neurons, can be cultured over the electrodes, and electrical activity in these cells can be recorded extracellularly. The spontaneous firing of neurons is captured from each electrode on a microsecond timescale providing both temporally and spatially precise data. […] The CCTE_Shafer_MEA_dev assay uses primary cultures of rat cortical neurons. Recordings are made on days post-plating 5, 7, 9 and 12. As these cultures mature over time, neural networks develop functional activity and form cohesive networks in which electrical activity can be highly coordinated. CCTE_Shafer_MEA_dev_firing_rate_mean is 1 of 19 assay components of the CCTE_Shafer_MEA_dev assay. It measures the frequency of spikes (action potential firings) as the total number of spikes divided by the length of the recording in a microelectrode array (MEA) using Axion Biosystems Maestro 768 channel amplifier with the AxIS adaptive spike detector. The firing rate is averaged across the active electrodes to report a well-mean value. To collapse across multiple recordings made on days post-plating 5, 7, 9 and 12, the trapezoidal area-under-the-curve of the component is calculated.Data from the assay component CCTE_Shafer_MEA_dev_firing_rate_mean was analyzed into 1 assay endpoint. This assay endpoint, CCTE_Shafer_MEA_dev_firing_rate_mean, was analyzed in the negative analysis fitting direction relative to DMSO as the negative control and baseline of activity. Using a type of functional reporter, gain or loss-of-signal activity can be used to understand electrical activity.
On the day prior to culture, each well was coated thoroughly with 150 uL of 0.05% polyethyleneimine (PEI, Sigma Cat P3143) in 50 mM HEPES (Sigma Cat H7523) at a pH of 8. The plate was incubated at 37C for one hour. PEI was rinsed out with 500 uL of sterile water three times. Plates were stored at 4C until the day of culture. This culture was plated at a seeding density of 1.5 x 10^5 cells/well on a 48-well MEA plate, prepared as described above. Cells were administered via a 25 uL media/laminin ([…]; Sigma Cat L2020-1MG) drop directly onto the microelectrode array, as adding the cells with the laminin results in better attachment than pre-coating with laminin. After 2 hours, an additional 475 uL of cortical media was added and the cells returned to the incubator. Exposure starts at day 0 of plating and is continued over twelve days of network development until the experiment is terminated. Cells are fed with fresh medium on DIV 5 and 9, following the recordings on those days. The entire volume of media in the well is exchanged and any vehicle or compound treatment is renewed. Complete details are found in OP-NHEERL/ISTD/SBB/TJS/2015-03-r0 (available on request, email shafer.tim@epa.gov). Measurement of the electrical activity is non-invasive, and recordings can be made from the same plate over multiple different days of the culture. In cortical neurons, this allows for the measurement of extracellular action potentials over the period during which networks form in the MEA plate.

[6] = CCTE_Shafer_MEA_dev_per_burst_spike_percent: CCTE's Neural Network Formation Assay for Percent of Spikes in a Burst, Shafer Lab (AID 2284032; active = hit-call score of the fitted dose curve at least 0.9, where 1 is the maximum; inactive = score below 0.9;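 as to AC50: fitted as a decrease in burst spike percentage below DMSO baseline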)
How it was run: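 Value is trapezoidal AUC over recordings on days 5, 7, 9 and 12 of the well-mean fraction of spikes falling in single-electrode bursts; rat cortical cultures exposed continuously from plating, treatment renewed DIV 5 and 9, fitted downward against DMSO.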

[7] = CCTE_Shafer_MEA_dev_active_electrodes_number: CCTE's Neural Network Formation Assay for Number of Active Electrodes, Shafer Lab (AID 2284040);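 as to AC50: potency for loss of active electrodes versus DMSO so lower counts are hits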
How it was run: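 Developing rat cortical networks on MEAs, exposed DIV 0–12. Value is the AUC of active-electrode counts (≥5 spikes/min) from days 5, 7, 9, 12, relative to DMSO.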

[8] = CCTE_Shafer_MEA_dev_burst_rate: CCTE's Neural Network Formation Assay for Burst Rate, Shafer Lab (AID 2284042; active = hit-call score of the fitted dose curve at least 0.9, where 1 is the maximum; inactive = score below 0.9)
How it was run: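 Exposure ran continuously over 12 days of network development in rat cortical cultures, with compound refreshed during full media changes on DIV 5 and 9. Single-electrode bursts per recording time, well-mean over active electrodes, trapezoidal AUC across days 5–12, fitted downward relative to DMSO.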

[9] = CCTE_Shafer_MEA_dev_bursting_electrodes_number: CCTE's Neural Network Formation Assay for Number of Bursting Electrodes, Shafer Lab (AID 2284043);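 as to AC50: potency is for loss of bursting electrodes relative to DMSO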
How it was run: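 Number of electrodes reaching ≥1 burst every 2 min was recorded at DIV 5, 7, 9 and 12 and collapsed as trapezoidal area under the curve. Cultures were rat cortical neurons on MEA plates, dosed continuously from plating with medium and treatment refreshed on DIV 5 and 9.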

[10] = CCTE_Shafer_MEA_dev_per_burst_interspike_interval: CCTE's Neural Network Formation Assay for Burst Interspike Interval, Shafer Lab (AID 2284044; active = hit-call score of the fitted dose curve at least 0.9, where 1 is the maximum; inactive = score below 0.9;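 as to AC50: potency for a decrease of within-burst interspike interval below DMSO level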)
How it was run: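 Developmental network-formation MEA in primary rat cortical cultures with exposure spanning days 0–12. Within-burst ISI is averaged per well and integrated across recording days by area under the curve, with DMSO as negative control baseline.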

Measured: AC50

CCCCCCC(=O)OCC
inactive: [1] | [2]

CNCc1cc(F)ccc1Oc1ccc(Cl)c(Cl)c1
active: [4] 19.8 µM
inactive: [1] | [3]

CCCCOC(=O)CCCCCCCCC(=O)OCCCC
inactive: [1] | [3] | [2] | [4]

Nc1ccc2c(c1)C(=O)c1ccccc1C2=O
inactive: [3]
active: [1] 72.1 µM | [2] 11.2 µM

Cc1cccc(C)c1O
inactive: [1] | [3] | [2] | [4]

C[Si]1(C)O[Si](C)(C)O[Si](C)(C)O[Si](C)(C)O1
not listed: [3]
inactive: all other assays above

CCCCCCCC=O
active: [1] 27.9 µM | [2] 25.7 µM

COCCOCCOC
inactive: [1] | [3] | [2] | [4]

OC[C@@H](O)[C@@H](O)[C@H](O)[C@H](O)CO
inactive: [5] | [6] | [7] | [8] | [9] | [10]

C=CCc1ccc(O)c(OC)c1
inactive: all assays above

CNC(=O)[C@H]1O[C@@H](n2cnc3c(NCc4cc(Cl)ccc4OCc4cc(C)no4)ncnc32)[C@H](O)[C@@H]1N
inactive: [1] | [3] | [2]

Cc1ccc(N(C)C)cc1
inactive: [1] | [3] | [2] | [4]

CCCCCCCCCCO
inactive: [1] | [3] | [2]

CCCc1cc(=O)[nH]c(=S)[nH]1
active: [6] 22.9 µM | [7] 22.9 µM | [9] 23.2 µM | [10] 11.7 µM
inactive: [1] | [5] | [6] | [3] | [2] | [4] | [7] | [8] | [10]
